Data on 38 sequences can be found in publication PMC3795721, “Screening for Protein-DNA Interactions by Automatable DNA-Protein Interaction ELISA”.

This experiment deals with AT4G31550 (Arabidopsis thaliana, UniProt Q9SV15 228-325). Kind of experiment: DPI-ELISA; DPI-ELISA, streptavidin 384-well plate, 1-2 pmol biotinylated dsDNA per well, crude native E. coli extract, anti-His detection; buffer as in Brand et al. [46],; high values mean tight binding. The settings on record: tags: C-terminal His (pET-DEST42); label: 5' biotin on forward strand; dsDNA, one strand shown. (In general: An ELISA detects its analyte on a solid surface through an enzyme-linked reagent.)
Chain of AT4G31550 (Q9SV15 228-325): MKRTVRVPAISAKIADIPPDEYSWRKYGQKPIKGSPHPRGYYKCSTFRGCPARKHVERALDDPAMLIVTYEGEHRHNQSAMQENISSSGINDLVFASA
AAAAAAAGGTTTGGGCTTCACGTTATAAAA gave a binding signal of 0.725 ± 0.12 absorbance.

As for AAAAAATGTCTAGACTCGGACATTCGAAAA, the binding signal came out at 0.54 ± 0.0566 absorbance.

AAAAAACGCCGGACAATCAGGCGCTCAAAA displayed a binding signal of 0.625 ± 0.177 absorbance.

AAAAAATTCGGGACTAGTAGTGGTGAAAAA: the binding signal amounted to 0.605 ± 0.0778 absorbance.

As to AAAAAATGCAACGCTCCTTTCCCGCTAAAA, the binding signal was determined as 0.535 ± 0.106 absorbance.

In turn, AAAAAAACCCGTGCCTGCCTATTGCAAAAA displayed a binding signal of 0.395 ± 0.0495 absorbance.

In turn, AAAAAATGCAGACCTTCAGCTGGGTAAAAA yielded a binding signal of 0.58 ± 0.0141 absorbance.

AAAAAAATCGTTGTTATCGTATTTATAAAA registered a binding signal of 0.565 ± 0.12 absorbance.

AAAAAATGCCGAGACCCCATGCCGGCAAAA registered a binding signal of 0.51 ± 0.099 absorbance.

Consider AAAAAAGCTTTCAACATCTGCGTCCAAAAA, for which the binding signal was determined as 0.42 ± 0.0424 absorbance.

As for AAAAAAATTGTATCATACTTCAGTTGAAAA, the binding signal amounted to 0.61 ± 0.0707 absorbance.

Sequence AAAAAATGATGTTGGCGCATTTAAACAAAA yielded a binding signal of 0.53 ± 0.127 absorbance.

AAAAAACCGATCATCACATATCACTGAAAA came in with a binding signal of 0.58 ± 0.141 absorbance.

AAAAAAGGAAGTACTGACGATCTGGAAAAA gave a binding signal of 0.615 ± 0.148 absorbance.

AAAAAATGTCGGCTGTTAGGATATCGAAAA: the binding signal was found to be 0.625 ± 0.0495 absorbance.

AAAAAATCATCTCTATGTTATTGTTGAAAA: the binding signal was found to be 0.58 ± 0.113 absorbance.

For AAAAAAGCTCATGGCCCTGAGGATCTAAAA, the binding signal worked out at 0.73 ± 0.113 absorbance.

AAAAAAATCCATATTATTGCTACCCGAAAA had a binding signal of 0.595 ± 0.0636 absorbance.

Regarding AAAAAATATGGCACTCGCCGCACATCAAAA, the binding signal is 0.755 ± 0.191 absorbance.

The sequence AAAAAAACTCAACTAGTGAACCACCAAAA yielded a binding signal of 0.625 ± 0.0636 absorbance.

On to AAAAAAGCTCGTCTCCGCCTCCTGCTAAAA, for which the binding signal worked out at 0.785 ± 0.262 absorbance.

Consider AAAAAAGTTATTATACCTGATCTCGCAAAA, for which the binding signal came to 1 ± 0.778 absorbance.

Turning to AAAAAAGGTTGGTACGTCGAGTTCTTAAAA, the binding signal is 0.565 ± 0.163 absorbance.

AAAAAACATTCCTAGTTCATGTTACTAAAA had a binding signal of 0.665 ± 0.134 absorbance.

On to AAAAAAGGCTCCGGCCCCCAATCGCAAAAA, for which the binding signal was 0.61 ± 0.0566 absorbance.

The sequence AAAAAACCGTATGTATATCTATATGTAAAA came in with a binding signal of 0.42 ± 0.113 absorbance.

Take AAAAAATTGCATTCCACCCTTAGGTTAAAA: the binding signal was found to be 0.495 ± 0.106 absorbance.

In turn, AAAAAATCGCGAACGTACGTCCGCGGAAAA displayed a binding signal of 0.51 ± 0.113 absorbance.

AAAAAATGGATCTTTACTTTAGGCCAAAAA: the binding signal was 0.92 ± 0.424 absorbance.

In turn, AAAAAAACCGCGTCGCGGCCCGGGAAAA displayed a binding signal of 0.5 ± 0.113 absorbance.

Consider AAAAAAAAATGCTAGCGCGTACGTAAAAAA, for which the binding signal stood at 0.69 ± 0.17 absorbance.

AAAAAATTCTTAGTTAGATTCACCTCAAAA showed a binding signal of 0.575 ± 0.134 absorbance.

The sequence AAAAAATTGCCGTCATAATTGTGGTAAAAA showed a binding signal of 0.59 ± 0.0849 absorbance.

AAAAAATTTGCGCTTCATCCTGCCCCAAAA displayed a binding signal of 0.715 ± 0.106 absorbance.

AAAAAACCAACTCTCTTTCGGACTATAAAA registered a binding signal of 0.67 ± 0.156 absorbance.

In turn, AAAAAATGAGAGAATTTCCGGTTCAGAAAA came in with a binding signal of 0.575 ± 0.0495 absorbance.

With AAAAAAGGGTATACTCGCAGCCCCTAAAAA, the binding signal came to 0.51 ± 0.0849 absorbance.

Sequence AAAAAACTACTACCTTTGCCTAAGCGAAAA had a binding signal of 0.685 ± 0.0919 absorbance.
